Each structure is given as a SMILES string. “And” between values parts separate entries of the source, which are not always exact repeats. Identical values can stand only once. Inconclusive results are not listed. The source holds several records for some structures; these can differ, active in one and inactive in another. Values without a mark were called inactive. The source made the active and inactive calls. Calls follow the shape of the dose curve; as a rule, active = well fitted curve in the direction sought with a large enough effect; inconclusive = small, poorly fitted or top-dose-only effect, or another doubt; inactive = no such curve, though single readings can be large; an effect the other way counts as inactive or inconclusive.

One assay relates to MKL-1. In words: qHTS assay to identify novel small-molecules to repurpose for Merkel cell carcinoma treatment (AID 1296009). Also: nearly all actives have a fitted effect of over 60% in size. The conditions noted are these: MCC and control cell lines, CellTiter-Glo viability, 72 h; series mostly up to 46 µM. The method in brief: (§1)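 Viability readout: ATP luminescence (CellTiter-Glo) after 72 hr drug exposure at 37 degree celsius. Dose-response format was 8 points for NPC and 11 points for MIPE; data normalized to in-plate controls.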

The test system of a further assay is MKL-2. Described as above. The conditions noted are these: MCC and control cell lines, CellTiter-Glo viability, 72 h; series mostly up to 46 µM. Put shortly: as §1
The test system of a further assay is NIH3T3. Described as above. To be noted: MCC and control cell lines, CellTiter-Glo viability, 72 h; at 44.8 µM (top of the series) unless noted. Put shortly: as §1
The subject of the next assay is UISO. Described as above. To be noted: MCC and control cell lines, CellTiter-Glo viability, 72 h; series mostly up to 46 µM. Put shortly:
as §1

Another assay deals with WaGa. The assay is described as above. The conditions noted are these: MCC and control cell lines, CellTiter-Glo viability, 72 h; series mostly up to 46 µM. Put shortly: as §1
For a further assay, the system named is C33A. In words: Primary qHTS to identify gynecologic anti-cancer compounds using libraries of approved drugs and bioactive compounds (AID 1345084). Also: nearly all actives have a fitted effect of over 55% in size. To be noted: Gynecologic cancer cell panel viability, ATPlite luminescence, 48 h; series mostly up to 57.5 µM. The method in brief:
(§2)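 Cell viability after 48 h drug treatment, ATPlite luminescence readout; five doses.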

For a further assay, the system named is CAOV3. The description is as above. The conditions noted are these: Gynecologic cancer cell panel viability, ATPlite luminescence, 48 h; series mostly up to 57.5 µM. Put shortly: as §2
The next assay relates to CASKI. The assay is described as above. To be noted: Gynecologic cancer cell panel viability, ATPlite luminescence, 48 h; series mostly up to 57.5 µM. Put shortly: as §2
Another assay concerns Es-2. The description is as above. The conditions noted are these: Gynecologic cancer cell panel viability, ATPlite luminescence, 48 h; series mostly up to 57.5 µM. Put shortly:
as §2

A further assay relates to HeLa. Described as above. To be noted: Gynecologic cancer cell panel viability, ATPlite luminescence, 48 h; series mostly up to 57.5 µM. The method in brief:
as §2

A further assay has as its system Hek293T. The description is as above. The conditions noted are these: Gynecologic cancer cell panel viability, ATPlite luminescence, 48 h, control line for the selectivity index; series mostly up to 57.5 µM. The method in brief:
as §2

The subject of another assay is JEG-3. The assay is described as above. The conditions noted are these: Gynecologic cancer cell panel viability, ATPlite luminescence, 48 h; series mostly up to 57.5 µM. The method in brief:
as §2

The subject of the next assay is OV90. The description is as above. To be noted: Gynecologic cancer cell panel viability, ATPlite luminescence, 48 h; series mostly up to 57.5 µM. The method in brief:
as §2

The test system of a further assay is PA-1. The description is as above. To be noted: Gynecologic cancer cell panel viability, ATPlite luminescence, 48 h; series mostly up to 57.5 µM. The method in brief: as §2
For the next assay, the system named is SKOV3. The description is as above. The conditions noted are these: Gynecologic cancer cell panel viability, ATPlite luminescence, 48 h; series mostly up to 57.5 µM. Put shortly: as §2
The next assay concerns Tov-21-G. Described as above. To be noted: Gynecologic cancer cell panel viability, ATPlite luminescence, 48 h; series mostly up to 57.5 µM. Put shortly: as §2
In another assay the test system is Tov112D. The assay is described as above. To be noted: Gynecologic cancer cell panel viability, ATPlite luminescence, 48 h; series mostly up to 57.5 µM. The method in brief: as §2
The next assay relates to MCC-26. As to the kind of experiment: qHTS assay to identify novel small-molecules to repurpose for Merkel cell carcinoma treatment (AID 1296009). Also: nearly all actives have a fitted effect of over 60% in size. The conditions noted are these: MCC and control cell lines, CellTiter-Glo viability, 72 h; series mostly up to 46 µM. The method in brief: as §1
Assay [1] is described as follows: Drug repurposing screens with cells derived from glioblastoma tumor samples (AID 1345199). Also: nearly all actives have a fitted effect of over 40% in size. The conditions noted are these: GBM patient neurospheres viability, ATP luminescence, 48 h. The method in brief: (§3)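 Primary testing used CD133+ neurospheres from four GBM patients, seven concentrations, 48 h exposure and ATP-based viability; confirmation added three slower-growing patient lines.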

Another assay relates to astro. The assay is described as above. The conditions noted are these: viability, ATP luminescence, 48 h; series mostly up to 45.9 µM. The method in brief:
as §3

The mark [2] stands for this setting: at 45.9 µM (top of the series), tumour line B.
Setting [3] is: at 45.9 µM (top of the series), tumour line D.
Where [4] appears, read: at 46.1 µM (top of the series), tumour line C.
% is scaled to controls: 0 for no effect and ±100 for the full control effect; potency is read from the fitted curve at half-maximal effect.

On to `O=Cc1ccccc1C=O`, for which the Potency entry with MKL-1, in the assay with MKL-2, in the assay on UISO, with WaGa, with C33A and with CAOV3 was “inactive” each time. For the same compound, the Potency result with CASKI, with Es-2, in the assay with HeLa, in the assay on Hek293T, in the assay with JEG-3 and in the assay on OV90 was “inactive” throughout. In addition, the Potency result with PA-1, in the assay on SKOV3, with Tov-21-G and in the assay on Tov112D was “inactive” throughout. In addition, the outcome in the assay with NIH3T3 was inactive.
As to `CC(=O)Oc1ccc(C2(c3ccc(OC(C)=O)cc3)C(=O)Nc3ccccc32)cc1`, the Potency entry in the assay on MCC-26, in the assay with MKL-1, in the assay with MKL-2, in the assay on WaGa, in the assay with C33A and in the assay with CAOV3 was “inactive” in each case. For the same compound, the Potency entry with CASKI, in the assay with Es-2, with HeLa, in the assay with Hek293T, in the assay on JEG-3 and with PA-1 was “inactive” in each case. The Potency entry with SKOV3 is “inactive”. Further, the Potency with OV90 is 8.91 µM (active). The activity, negative = cell killing in assay [1] (setting [2]) is 0.963% and -11%; in assay [1] (setting [3]) it was -19.5% and -4.76%; in assay [1] (setting [4]), -13% and -13.5%.
For the compound `CC[N+](CC)(CC)CCOc1ccc(/C=C/c2ccccc2)cc1`, the Potency result in the assay on MCC-26 was “inactive”. Besides, the Potency was 2.99 µM (active) in the assay with MKL-1; 1.68 µM (active) in the assay with MKL-2; 1.19 µM (active) in the assay on UISO; 1.88 µM (active) in the assay on WaGa; 14.1 µM (active) in the assay with C33A; 31.6 µM (active) with JEG-3. Moreover, the Potency is 17.8 µM (active) in the assay with OV90, 2.51 µM (active) in the assay with PA-1, 10 µM (active) in the assay with SKOV3 and 25.1 µM (active) in the assay on Tov-21-G.
For `O=C(CCCN1CCN(c2ccccn2)CC1)c1ccc(F)cc1`, the Potency result in the assay with MCC-26, in the assay with MKL-1, in the assay on MKL-2, in the assay with WaGa, with C33A and in the assay with CAOV3 was “inactive” each time. Besides, the Potency entry with CASKI, in the assay on Es-2, in the assay on HeLa, with Hek293T, with JEG-3 and with OV90 was “inactive” throughout. Besides, the Potency result with PA-1, in the assay on SKOV3, with Tov-21-G, with Tov112D and in the assay with astro was “inactive” in each case. Also, in [1] (setting [2]), the activity, negative = cell killing was -17%. For the same compound, the Potency in assay [1] (tumour line A) is 8.91 µM (active).
In the case of `O=C1Nc2ccc(Cl)cc2[C@@](C#CC2CC2)(C(F)(F)F)O1`, the Potency entry with MCC-26, in the assay with C33A, with CAOV3, with CASKI, with Es-2 and in the assay on HeLa was “inactive” in each case. Also, the Potency entry in the assay on Hek293T, in the assay with JEG-3, in the assay with OV90, in the assay on PA-1, in the assay on SKOV3 and with Tov-21-G was “inactive” each time. The Potency result in the assay with Tov112D is “inactive”. The activity, negative = cell killing in assay [1] (setting [2]) was -20.8%; in assay [1] (setting [4]) it was -5.83%. Besides, the Potency in assay [1] (tumour line A) was 17.8 µM (active).
Turning to `CCCCOc1cc(C(=O)OCCN(CC)CC)ccc1N`, the Potency entry with MKL-1, with MKL-2, in the assay with UISO, with WaGa, in the assay on C33A and with CAOV3 was “inactive” throughout. Moreover, the Potency result in the assay with CASKI, in the assay on Es-2, in the assay with HeLa, with Hek293T, in the assay with JEG-3 and with OV90 was “inactive” in each case. For the same compound, the Potency result in the assay on PA-1, in the assay with SKOV3, in the assay on Tov-21-G, in the assay with Tov112D and in the assay on astro was “inactive” in each case. The result with NIH3T3 was inactive. The activity, negative = cell killing in assay [1] (at 20 µM (top of the series), tumour line C) was -6.35%; in [1] (at 21.2 µM (top of the series), tumour line B), -29.6%. In addition, in assay [1] (tumour line A), the Potency was 11.2 µM (active).
On to `Cc1ccc2nc(N)[nH]c(=O)c2c1Sc1ccncc1`, for which the Potency entry in the assay with MCC-26, in the assay with MKL-1, with C33A, in the assay on Es-2, with Hek293T and in the assay with OV90 was “inactive” in each case. Besides, the Potency result with PA-1, with SKOV3 and with Tov-21-G was “inactive” throughout. In addition, the Potency in the assay on WaGa was 3.35 µM (active); in the assay with JEG-3, 6.31 µM (active); in the assay on Tov112D, 3.55 µM (active); in [1] (tumour line A), 7.08 µM (active). Besides, the activity, negative = cell killing in assay [1] (setting [3]) is -18.7%; in assay [1] (setting [4]) it was -42.8%.
On to `NCCNCCNCCN`, for which the Potency result in the assay on MCC-26, in the assay on MKL-1, in the assay with MKL-2, with UISO, in the assay on WaGa and in the assay on C33A was “inactive” throughout. Further, the Potency entry in the assay on CASKI, with Es-2, with HeLa, in the assay with Hek293T, with JEG-3 and with OV90 was “inactive” each time. Further, the Potency result with PA-1, with SKOV3, in the assay with Tov-21-G, with Tov112D and with astro was “inactive” throughout. Also, the activity, negative = cell killing in assay [1] (setting [2]) was -6%; in assay [1] (setting [3]), -28.2%; in assay [1] (setting [4]), -8.15%.
With `NC1CCN(c2cccc(Cl)n2)CC1`, the Potency result with MKL-1, in the assay with MKL-2, in the assay with UISO, in the assay on WaGa, in the assay with C33A and with CAOV3 was “inactive” in each case. Moreover, the Potency entry with CASKI, in the assay with Es-2, in the assay on HeLa, with Hek293T, in the assay on JEG-3 and with OV90 was “inactive” each time. The Potency result in the assay with SKOV3, in the assay with Tov-21-G, in the assay on Tov112D and with astro was “inactive” throughout. Moreover, the outcome in the assay with NIH3T3 was inactive. In addition, the activity, negative = cell killing was -8.95% in assay [1] (setting [2]), 3.86% in [1] (setting [3]) and -16% in [1] (setting [4]). In addition, the Potency in assay [1] (tumour line A) is 11.2 µM (active).
Turning to `CN1CCCCC1CCN1c2ccccc2Sc2ccc(S(C)=O)cc21` (stereo unspecified), the Potency entry with MCC-26, in the assay on MKL-1, in the assay with MKL-2, with UISO, in the assay with C33A and in the assay with CAOV3 was “inactive” throughout. The Potency entry in the assay on CASKI, in the assay on Es-2, in the assay with HeLa, in the assay on Hek293T, with JEG-3 and in the assay on OV90 was “inactive” throughout. The Potency entry in the assay with PA-1, with SKOV3, in the assay on Tov-21-G, in the assay on Tov112D and in the assay with astro was “inactive” throughout. Also, the activity, negative = cell killing in assay [1] (setting [2]) was -8.07%; in assay [1] (setting [4]), -16.7% and 11.5%.
On to `CCCCCCCCCCCCCCCC(=O)NCCO`, for which the Potency entry with MCC-26, in the assay on MKL-1, in the assay on MKL-2, in the assay on UISO, in the assay with WaGa and with C33A was “inactive” in each case. In addition, the Potency result in the assay on CASKI, with Es-2, in the assay on HeLa, in the assay on Hek293T, in the assay with JEG-3 and in the assay on OV90 was “inactive” in each case. The Potency result in the assay on PA-1, in the assay on Tov-21-G, in the assay with Tov112D and in the assay on astro was “inactive” each time. Besides, the activity, negative = cell killing in assay [1] (setting [2]) was 0.41%; in assay [1] (setting [3]) it was -8.68%; in assay [1] (at 46 µM (top of the series), tumour line A), -19.5%; in assay [1] (setting [4]) it was -10.8%.

The values are drawn from PubChem BioAssay (NCATS).
